Screens (PubChem)
LmPK inhibitor – qHTS Assay for Inhibitors of Leishmania Mexicana Pyruvate Kinase (LmPK). Q27686. purified LmPK, Kinase-Glo ATP luminescence, 1 h. Potency, µM (titrated, usually from 57.5 µM), inactives show top-dose activity change, negative = inhibition, most hits filed as inhibitors. 0.37% of 290,000 active. AID 1721, 2009; further: potency means the concentration at half of the fitted maximal effect; on the % scale 0 is the no-effect control and ±100 the full control effect
Target sequence (Q27686 whole entry, looked up): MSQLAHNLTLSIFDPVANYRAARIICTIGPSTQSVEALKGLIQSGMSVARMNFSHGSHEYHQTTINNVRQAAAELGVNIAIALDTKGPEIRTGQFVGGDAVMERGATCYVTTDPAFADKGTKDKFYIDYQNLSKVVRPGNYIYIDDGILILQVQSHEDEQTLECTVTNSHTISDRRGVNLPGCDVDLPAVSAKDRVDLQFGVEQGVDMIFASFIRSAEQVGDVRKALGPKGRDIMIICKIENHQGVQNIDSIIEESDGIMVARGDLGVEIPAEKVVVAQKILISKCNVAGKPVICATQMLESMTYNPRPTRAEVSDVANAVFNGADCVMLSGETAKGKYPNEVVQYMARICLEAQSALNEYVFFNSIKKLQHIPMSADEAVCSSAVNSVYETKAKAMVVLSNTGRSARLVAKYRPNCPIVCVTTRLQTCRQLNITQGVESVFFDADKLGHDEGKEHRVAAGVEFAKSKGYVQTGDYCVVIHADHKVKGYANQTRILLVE
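Screened at intermediate enzyme activity to detect both inhibitors and activators: LmPK at 0.1 nM, with a 0.5 nM enzyme column as activation reference. PEP 0.5 mM, ADP 0.1 mM; ATP detected by luminescence after 1 h.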
Giardia FBPA inh – qHTS Assay for Inhibitors of Fructose-1,6-bisphosphate Aldolase from Giardia Lamblia; A8B2U2; purified Giardia FBPA; Potency, µM (series often up to 59.6 µM), for the others: at the top dose activity, negative = inhibition, usual class: inhibitors; 0.71% of 290,000 active; AID 2451, 2010; further: potency means the concentration at half of the fitted maximal effect; on the % scale 0 is the no-effect control and ±100 the full control effect; nearly all actives have a fitted effect of over 55% in size
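Giardia FBPA (40 nM reagent) was preincubated 10 min at RT with compound (up to 57.5 uM final), then substrate plus GAPDH/TPI/NAD/arsenate coupling system with diaphorase/resazurin was added; resorufin fluorescence (525/598 nm) was read after 20 min.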
TbPYK inhibitor – qHTS of Trypanosoma Brucei Inhibitors; 0.12% of 410,000 active; TbPYK enzyme, Kinase-Glo Plus ATP luminescence, 45 min; AID 624173, 2012; Potency, µM (doses to about 76.8 µM), for inactives: at the highest dose activity, negative = inhibition, hits mostly inhibitors; further: potency means the concentration at half of the fitted maximal effect; on the % scale 0 is the no-effect control and ±100 the full control effect; nearly all actives have a fitted effect of over 50% in size
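Luminescent Kinase-Glo Plus end-point after 45 min room-temperature reaction of T. brucei pyruvate kinase started with 130 uM ADP (final). Buffer TEA 50 mM pH 7.2 with KCl, MgCl2, BSA, Tween-20; titration-based qHTS with fitted concentration-effect curves.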
Shiga inhibitor – A qHTS for Small Molecule Inhibitors of Shiga Toxin | Vero cells, Shiga toxin protein synthesis inhibition reporter | inhibition, % at 38.7 µM | 9.2% of 290,000 active; in the data active means inhibition mostly above about 28%, no sharp cut-off; inactive means mostly below about 43%; further: 0% is about no effect
Sm TGR inh – qHTS Assay for the Inhibitors of Schistosoma Mansoni Peroxiredoxins | Schistosoma mansoni thioredoxin glutathione reductase (TGR), Q962Y6 | purified TGR, DTNB reduction, TNB absorbance 405 nm | 3% of 360,000 active | AID 485364, 2010 | Potency, µM (series often up to 114 µM), for the others: top-dose activity change, negative = inhibition, usual class: inhibitors; further: potency means the concentration at half of the fitted maximal effect; on the % scale 0 is the no-effect control and ±100 the full control effect; nearly all actives have a fitted effect of over 60% in size
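Kinetic colorimetric format: TGR-catalysed, NADPH-driven DTNB reduction monitored via TNB absorbance. Enzyme dispensed at 20 nM; compound exposure 15 min at room temperature before reaction start.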
CHX counter – Cycloheximide Counterscreen for Small Molecule Inhibitors of Shiga Toxin; cell reporter, cycloheximide protein synthesis inhibition counterscreen; max response, %; 12% of 300,000 active; AID 2314, 2010; in the data active means max response mostly above about 13%, no sharp cut-off; inactive means mostly below about 14%; further: read at 38.3 µM for the half of the compounds with a filed dose; 0% is about no effect
* hit, by the source's call; ? = inconclusive; nt = no result given; + = active, no number; [ ] = another dose, or the depositor's remark. This is one part of a sample in which hits are shown more often than they occur. Unless noted, the call rests on the fitted dose curve; in most records, active means well fitted curve in the direction sought with a large enough effect; inconclusive means small, poorly fitted or top-dose-only effect, or another doubt; inactive means no such curve, though single readings can be large; an effect the other way counts as inactive or inconclusive.

SMILES	LmPK inhibitor	Giardia FBPA inh	TbPYK inhibitor	Shiga inhibitor	Sm TGR inh	CHX counter
Cc1cccc(N2C(=O)/C(=C/c3ccccn3)SC2=S)c1	5%	1%	0%	-2	13%	1
CCS(=O)(=O)N1Cc2ccccc2CC1C(=O)Nc1nccs1 (stereo not drawn)	-1%	-2%	-8%	25*	-9%	30*
COc1nc(NCc2ccco2)nc(NC2CCCCC2)n1	0%	2%	-2%	42	-24%	26*
O=C(Nc1ccc(OC(F)(F)F)cc1)NC1COc2ccccc2C1 (stereo not drawn)	nt	nt	4%	nt	25%	nt
O=C1CC(N2CCCc3ccccc32)C(=O)N1c1ccccc1Cl (stereo not drawn)	2%	10%	-13%	16	20µM*	-3
O=C(/C=C/c1ccc(Cl)cc1Cl)Nc1ccncc1	-1%	1%	4%	96*	7%	50*
O=C(c1ccc2c(Cl)c3c(nc2c1)CCCC3)N1CCN(c2ccccc2F)CC1	nt	nt	2%	nt	-5%	nt
CCc1ccccc1NC(=O)Cn1c(C(=O)OC)cc2oc(C)cc21	nt	nt	-3%	nt	-15%	nt
COC(=O)c1ccc(C)c(NC(=O)C2COc3ccccc3O2)c1 (stereo not drawn)	-1%	4%	2%	-1	9%	-3
C#CCCCO/N=C1/C[C@@H](O)[C@@H](O)[C@@H]2[C@@H]3C(=O)N(c4cccc(Oc5ccccc5)c4)C(=O)[C@H]3CC[C@@H]12	nt	2%[12.9 µM]	nt	nt	nt	nt
CCCCNC(=O)CSc1nc2n[nH]c(C)c2c(=N)n1-c1ccccc1CC	nt	nt	-8%	nt	10%	nt
Cc1cc(N2CCOCC2)nc2ccc(NC(=O)CCC(=O)N3CCCCC3)cc12	2%	-1%	6%	18	12%	8
O=c1cc(CSc2nc3ccccc3[nH]2)c2ccccc2[nH]1	0%	-18%	0%	53*	-4%	28*
CC(=O)N1CCc2cc(S(=O)(=O)NCCC(=O)Nc3cc(C)cc(C)c3)ccc21	3%	1%	-8%	-7	-24%	0
C/C(=N\NC(=O)c1nn(C)c(C)c1Br)c1ccc(NC(=O)c2ccccc2F)cc1	0%	10%	-5%	+	-2%	18*
O=c1oc2ccccc2cc1-c1nc(-c2cccs2)cs1	5%	-2%	-6%	37	-13%	14*
O=C(Nc1nnc(C(F)(F)F)s1)C1COc2ccccc2O1 (stereo not drawn)	-10%	-1%	-2%	44*	-1%	34*
O=C(CCl)N=c1sccn1Cc1cccc2ccccc12	4%	-1%	4%	16	25µM*	18
Cc1ccc(-c2cc(N)n(-c3ccc(C)cc3)n2)cc1	1%	0%	0%	57*	27%	31*
O=C(Cn1c(=O)oc2ccccc21)Nc1n[nH]c(=S)s1	9%	?	?	-11	2%	-2
CCOC(=O)CSc1nnc(NC(=O)c2ccco2)s1	-2%	10%	0%	-2	-7%	-4
Nc1ccc(-c2nc3cc(N)ccc3o2)cc1	-2%	3%	-2%	38*	-11%	38*
CSc1nc2c(cnn2-c2ccccc2)c(=O)n1N	-6%	0%	-4%	91*	7%	28*
N#Cc1c(-c2ccccc2)cc(-c2ccccc2)nc1SCC(O)CS(=O)(=O)Cc1ccc(Cl)cc1 (stereo not drawn)	nt	nt	-7%	nt	-1%	nt
COc1cccc(CNC(=O)C(C)n2ncn3cccc3c2=O)c1OC (stereo not drawn)	nt	nt	2%	nt	-111%	nt
SMILES	LmPK inhibitor	Giardia FBPA inh	TbPYK inhibitor	Shiga inhibitor	Sm TGR inh	CHX counter
COc1cc2c(cc1OC)[C@@H](NC(=O)CCc1ccccc1)[C@H](OCc1ccccc1)C2	nt	nt	0%	nt	nt	nt
Cc1ccnc2ccc(-c3nc4ccccc4o3)cc12	-10%	-11%	-13%	55*	5%	21*
Cc1ccc2nc(-c3ccc(NC(=O)Cc4ccccc4)cc3)sc2c1	nt	nt	-5%	nt	6%	nt
CSc1nccc(NC(=O)c2cccc(Br)c2)n1	4%	20%	-1%	35	0%	23*
Nc1ccc2nc(SCc3ccc([N+](=O)[O-])cc3)sc2c1	4%	-10%	-28%	45	3%	28*
O=C(NNC(=O)c1cccs1)c1ccccc1	-1%	4%	3%	53*	8%	28*
Cc1cc(C(=O)Nc2ccncc2)c(C)o1	nt	nt	2%	nt	nt	nt
COn1c(-c2ccccc2)nc2ccc(Cl)cc21	-12%	-5%	-4%	72*	1%	31*
CC(C)(O)C#Cc1ccc(C(=O)Nc2ccc3c(c2)OCO3)s1	5%	-2%	-6%	107*	-16%	58*
Cc1ccc(NC(=O)CSc2nc(-c3ccco3)nc3cc(=O)[nH]n23)cc1C	nt	nt	-4%	nt	22µM*	nt
CN1N=C(c2ccc(F)c(F)c2)CSC1=NCc1ccccc1	2%	-5%	-5%	29	4%	12
Cc1cc2c(s1)c1cnn(Cc3ccc(C(F)(F)F)cc3)c(=O)c1n2C	nt	nt	nt	-7	nt	-6
CC(NC(=O)COc1ccccc1)C1COc2ccccc2O1 (stereo not drawn)	nt	nt	-16%	nt	nt	nt
Cc1c(C)n(Cc2ccccc2)c2ncnc(NCCN(C)C)c12	-4%	-3%	0%	-2	4%	-3
Cc1cc(NC(=O)c2ccccc2F)on1	-11%	5%	-1%	67*	1%	42*
Cc1sc2ncnc(Sc3ccccc3C(=O)O)c2c1C	-5%	12%	-16%	1	-1%	-2
CN(C)CCN1C(=O)C(=O)/C(=C(/O)c2ccc(S(=O)(=O)N3CCOCC3)cc2)C1c1ccc(F)cc1 (stereo not drawn)	-8%	nt	4%	-9	-25%	1
CC(NC(=O)c1ccc2c(c1)OCO2)C(c1cccs1)N1CCN(c2ccccc2)CC1 (stereo not drawn)	1%	-3%	4%	-4	2%	-2
O=C(Nc1ccccc1O)c1csc2c1CCCC2	-3%	-13%	1%	98*	1%[57.1 µM]	35*
COc1ccc(COC(=O)N/N=C2/C[C@@H](O)[C@@H](O)[C@@H]3[C@@H]4C(=O)N(C5CCCCC5)C(=O)[C@H]4CC[C@@H]23)cc1	nt	-3%[12.9 µM]	nt	nt	nt	nt
